# Screening data (PubChem)
# CYP2C9 inhib: blocks human cytochrome P450 2C9. inhibition, % at 5 µM. actives 20% (n = 96,000). CYP2C9 Supersomes, luciferin-H conversion, luminescence. P11712;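 active = blocking of liver enzyme CYP2C9 beyond about 50% at 5 µM, limit read from the data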
# CYP2C19 act: increases human CYP2C19 enzyme activity; P33261; recombinant CYP2C19, luciferin-H EGE luminescence; stronger effect = higher value; 0 = fully inhibited enzyme, 1 = untreated enzyme; activation factor at 5 µM; 96,000 tested, under 10 active; AID 1025;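 active = activation factor of at least 2 at 5 µM in the primary screen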;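 note: 0 = wells with 2.5 mM tranylcypromine and 1 = vehicle-only wells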
# Target sequence (P33261 whole entry, looked up): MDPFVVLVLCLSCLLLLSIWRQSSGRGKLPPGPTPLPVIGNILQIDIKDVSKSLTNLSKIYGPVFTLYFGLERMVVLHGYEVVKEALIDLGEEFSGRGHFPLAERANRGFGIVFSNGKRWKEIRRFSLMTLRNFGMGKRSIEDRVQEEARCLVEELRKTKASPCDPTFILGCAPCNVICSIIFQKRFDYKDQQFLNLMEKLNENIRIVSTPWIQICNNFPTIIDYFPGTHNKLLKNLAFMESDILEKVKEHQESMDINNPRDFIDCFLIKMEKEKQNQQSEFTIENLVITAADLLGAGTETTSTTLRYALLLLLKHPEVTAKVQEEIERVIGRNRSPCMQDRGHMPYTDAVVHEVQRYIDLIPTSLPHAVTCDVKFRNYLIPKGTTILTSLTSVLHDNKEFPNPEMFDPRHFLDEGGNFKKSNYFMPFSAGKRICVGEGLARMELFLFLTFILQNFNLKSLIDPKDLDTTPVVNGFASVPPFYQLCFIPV
# PostGolgi ctrl: inhibits growth of the yeast control strain. efflux-deficient yeast background strain, growth absorbance A615, 16 h. AID 738. inhibition, % at 10 µM. actives 5% (n = 98,000)
# CYP2C19 inh: human CYP2C19 inhibition | actives 21% (n = 96,000) | CYP2C19 Supersomes, luciferin-H EGE luminescence, 30 min | AID 778 | inhibition, % at 5 µM | P33261;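 active = CYP2C19 inhibition above a set limit at 5 µM in the primary screen, cut at about 50% in these data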;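 note: plate controls were negative control wells for no effect and 2.5 mM tranylcypromine positive control for full effect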
# CYP2C9 act: CYP2C9 (human) activation; recombinant CYP2C9, luciferin-H conversion, luminescence; stronger effect = higher value; factor 1 = untreated enzyme, 0 = blocked; activation factor at 5 µM; actives 1.4% (n = 96,000); AID 1024;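 active = activation factor of 2 or more for CYP2C9 at a 5 µM dose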;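 note: 0 = sulfaphenazole-blocked wells and 1 = vehicle-only wells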
# PostGolgi yeast: growth inhibition of a yeast mutant, post-Golgi transport screen; post-Golgi transport phenotypic cell assay; inhibition, % at 10 µM; actives 0.9% (n = 98,000); AID 739;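 note: yeast cells grown in 1536-well plates; yeast grown about 18 h at 30C before absorbance read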
# * marks the source's active call; other numbers are inactive results; . = no result shown. Only some compounds are listed: those with a hit (about 32% of all), similar ones and a draw of the others. Cut-off read from the data, not from the text of the source, unless noted: active = inhibition above about 30%; inactive = the rest.
SMILES,CYP2C9 inhib,CYP2C19 act,PostGolgi ctrl,CYP2C19 inh,CYP2C9 act,PostGolgi yeast
Cn1ncc(C#N)c1NC(=O)C1CC(c2ccc(Cl)cc2)=NO1 (configuration not stated),31,0.3,2,72*,0.7,5
N#Cc1ccccc1NCc1ccccc1,7,0.7,32*,33,0.9,-2
CCOC(=O)NCCc1c(C)nc2c(c(C)nn2C(C)(C)C)c1C,34,0.8,12,24,0.7,-2
Clc1ccc(OCc2nc(-c3ccccn3)no2)c(Br)c1,-1,0.9,31*,9,1,-1
COC(=O)C1=C(C)Nc2c(c(=O)n(C)c(=O)n2C)C1c1cccs1 (configuration not stated),73*,0.2,-1,83*,0.3,-4
CCOC(=O)CSC1=C(C#N)C(=O)NC(c2ccc(OC)cc2)S1 (configuration not stated),94*,1.1,1,-10,0.1,-2
CCc1nn(-c2ccccc2)c2c1-c1cc(OC)c(OC)cc1C1(N2)C(=O)Nc2ccccc21 (configuration not stated),82*,0.8,6,19,0.2,24
O=C(c1cccc(C(F)(F)F)c1)N1CCN(C2CCCCC2)CC1,29,0.6,-4,38,0.7,5
C=CCNc1nc(-c2cccc(OC)c2O)nc2ccccc12,-28,1.1,17,-6,1.3,-3
O=C(CSc1nc2c(c(=O)n1-c1ccc(Br)cc1)SCC2)NCc1ccco1,35,0.7,3,35,0.6,3
CCOC(=O)c1ccc(NC(=O)c2nn(CC)cc2Br)cc1,-45,0.7,9,31,1.5,-6
COc1cccc(C2/C(=C(/O)c3cnn(-c4ccccc4)c3C)C(=O)C(=O)N2CCN(C)C)c1 (configuration not stated),.,.,-2,.,.,-2
COc1ccc(-c2c(C(=O)O)nc3ccccc3c2C(=O)O)cc1,1,1,16,4,1,3
O=C(C1CCCN(Cc2ccccc2)C1)N1CCCCC1 (configuration not stated),4,1.1,2,-6,1,0
C#CCNc1nc(CC)nc2c1nnn2Cc1ccccc1F,10,0.5,10,52*,0.9,8
CCOCc1cn(CC(=O)c2ccc(Cl)cc2)c(C)nc1=N,-24,1.1,18,-13,1.2,2
CSCCC(NC(=O)c1ccco1)C(=O)O (configuration not stated),-18,1.1,14,-6,1.2,-4
CCCCn1c(SCC(=O)Nc2ccc(OC)cc2)nc2ccc(N3CCOCC3)cc2c1=O,100*,0.2,14,84*,0,4
Cc1ccnc(NS(=O)(=O)c2ccc(NS(=O)(=O)Cc3ccccc3)cc2)n1,5,1.1,3,-6,0.9,-3
CC(=O)Nc1ccc(S(=O)(=O)N(Cc2ccccc2)C(C)C)cc1,67*,0.5,14,52*,0.3,-2
Cc1onc(-c2ccccc2Cl)c1-c1nc(-c2ccncc2)no1,88*,0,25,99*,0.1,-2
CCOC(=O)c1c(CN2CCOCC2)oc2ccc(OC)cc12,31,0.6,5,36,0.7,2
C/C(=C\C(=O)c1ccccc1)NCc1ccc(F)cc1,4,0.7,8,34,1,15
O=C(Oc1ccc(-c2nnco2)cc1)N1CCCCC1,30,0.2,-3,77*,0.7,8
C=CCn1cc(C(=O)NCC2CCCO2)c(=O)c2cc(S(=O)(=O)N3CCCCCC3)ccc21 (configuration not stated),55*,0.9,8,7,0.5,7
SMILES,CYP2C9 inhib,CYP2C19 act,PostGolgi ctrl,CYP2C19 inh,CYP2C9 act,PostGolgi yeast
COC(=O)c1c(NC(=O)CSc2nnc(-c3cccnc3)n2Cc2ccco2)sc(C)c1C,85*,0.2,15,84*,0.1,12
N#Cc1c2n(c3c(-c4ccccc4)ncnc13)CCC2,-9,0.9,3,6,1.1,-1
COc1ccc(S(=O)(=O)Nc2ccccc2C(=O)OC2CCCN(C)C2)cc1OC (configuration not stated),-60,0.3,-1,66*,1.6,4
Cn1cc(C(=O)c2ccc(Cl)cc2Cl)cc1C(=O)N/N=C(\N)COc1cccc(C(F)(F)F)c1,62*,0.4,20,64*,0.4,-5
O=C(Nc1ccc(Cl)c(Cl)c1)c1ccncc1,54*,0,3,96*,0.5,-2
COc1cc2c(C(=O)N3CCN(c4ccccc4)CC3)c(C)oc2cc1Br,79*,0.4,35*,59*,0.2,0
CC12CCC(=O)N1c1c(sc3nc(N4CCOCC4)c4c(c13)CCCC4)C(=O)N2 (configuration not stated),68*,1,1,3,0.3,1
COc1ccc(OC)c(-n2c(-c3cnccn3)n[nH]c2=S)c1,24,0.8,1,20,0.8,6
CCC(C)n1cnc2c(c1=O)c1nc3ccccc3nc1n2Cc1ccccc1OC (configuration not stated),69*,0.8,7,22,0.3,-4
Cc1nn2c3c(cnc2c1-c1ccccc1)C(=O)CC(c1ccco1)C3 (configuration not stated),27,1.1,17,-8,0.7,-1
COc1cccc(C(=O)NCCn2ccc3ccccc32)c1,33,0.2,40*,79*,0.7,-7
C=CCOc1ccc(C(=O)N(Cc2ccc(N(C)C)cc2)C2CCS(=O)(=O)C2)cc1 (configuration not stated),15,1,5,2,0.9,7
COc1ccc(NC(C)=O)cc1NC(=O)CN1CCN(CC(=O)Nc2ccccc2Cl)CC1,23,0.5,8,46,0.8,7
CS(=O)(=O)N(CCc1ccccc1)CC(=O)N1CCN(Cc2ccccc2)CC1,.,.,7,.,.,4
CC(=O)n1c(Cl)c(NC(=O)CCl)c2ccccc21,7,0.9,-2,15,0.9,12
O=C(Nc1ccc2c(c1)CCC2)c1cccc(S(=O)(=O)N2CCN(c3ccccc3)CC2)c1,68*,0.5,-1,51*,0.3,-2
CCOC(=O)C1=C(C)NC(=O)NC1c1c(O)ccc2ccccc12 (configuration not stated),-5,0.1,1,86*,1,0
COc1cccc(CNC(=O)C2CCCN(S(=O)(=O)c3cccc4nonc34)C2)c1 (configuration not stated),28,0.9,-8,11,0.7,-8
O=C(Nc1cccc2cccnc12)c1ccc2c(c1)OCCO2,-102,0.6,20,38,2*,4
CCCn1c(SCC(=O)NCCc2ccc(OC)c(OC)c2)nc2c1c(=O)n(C)c(=O)n2C,20,0.9,-1,7,0.8,21
CCn1nnc(NC(=O)c2cc3ccccc3o2)n1,10,1,2,-2,0.9,-2
CCOC(=O)C1CCN(S(=O)(=O)c2cccc(-c3cn4cc(C)ccc4n3)c2)CC1,30,0.5,-1,52*,0.7,-2
CC(=O)N(C)c1ccc(NC(=O)c2ccco2)cc1,4,1,2,-1,1,2
O=C(COC(=O)c1ccncc1)Nc1cc(Cl)c(Cl)cc1Cl,88*,0,2,98*,0.1,-3
Cc1ccc(NC(=S)C2=C(O)c3ccccc3N(C)S2(=O)=O)cc1,100*,1.1,2,-10,0,11
CCOC(=O)CN1CC23C=CC(O2)C(C(=O)Nc2ccc(C(C)=O)cc2)C3C1=O (configuration not stated),5,1.1,14,-10,0.9,-2
O=C(c1cc2ccccc2oc1=O)N1CCN(CCc2ccccc2)CC1,-1,1.1,2,-5,1,6
CCCn1c(SCC(=O)c2cc(OC)ccc2OC)nc2c1c(=O)n(C)c(=O)n2C,-6,1.1,.,-7,1.1,.
O=C1CC(c2cccs2)c2cc3c(cc2N1)OCO3 (configuration not stated),19,0.3,16,67*,0.8,-5
CCCCCCC(=O)Nc1cc2c(C)cc(=O)oc2cc1C,-155,0.6,8,41,2.5*,15
